PubChem BioAssay
A number with no mark means an inactive call. This is one part of the list. Calls of active or inactive are those of the source.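 The calls were made as follows, unless noted: active = mean inhibition across replicates above the hit cutoff set by the earlier primary screen (cut at about 15% in these data); inactive = the rest.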

Legend:
[1] = molecular target: Protein-arginine deiminase type-4 (Homo sapiens) (UniProt Q9UM07); assay: human PAD4 inhibitors, confirmation, biochemical, fluorescence polarization (AID 488796); conditions: recombinant PAD4, RCA probe fluorescence polarization; at 6.36 µM; active compounds read high;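 also: inhibitors block active-site labeling by the probe so polarization falls; 0% = PAD4 with probe and DMSO and 100% = probe without PAD4 enzyme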
[2] = StAR promoter reporter inhibitors, counter-screen for LRH-1 inverse agonist project, cell-based, luminescence, high throughput (AID 651611; in the data active = inhibition above about 28%); conditions: StAR promoter luciferase reporter counterscreen, at 3.6 µM, active compounds read high
[3] = molecular target: Nuclear receptor subfamily 5 group A member 2 (Homo sapiens) (UniProt O00482); assay: LRH-1 (NR5A2) inverse agonists, retest, confirmation, cell-based, luminescence (AID 651613; in the data active = inhibition above about 42%;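 also: HEK293T cells co-transfected with LRH-1 and StAR promoter luciferase reporter; 0% = vehicle wells and 100% = parental cells lacking receptor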); conditions: cell-based LRH-1 luciferase reporter, inverse agonism; at 3.6 µM; active compounds read high
[4] = molecular target: Steroidogenic factor 1 (Homo sapiens) (UniProt Q13285); assay: SF1 (NR5A1) inverse agonists, counter-screen for LRH-1 inverse agonist project, cell-based, luminescence, high throughput (AID 651614; in the data active = inhibition above about 44%;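 also: cells cotransfected with StAR promoter reporter and SF1 expression vector; 0% = vehicle on cells with receptor and 100% = vehicle on cells lacking receptor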); conditions: cell-based SF1 luciferase reporter, at 3.6 µM, active compounds read high
[5] = VP16 transactivation reporter inhibitors, counter-screen for LRH-1 inverse agonist project, cell-based, luminescence, high throughput (AID 651615; in the data active = inhibition above about 33%); conditions: Gal4-VP16 luciferase reporter cells, at 3.6 µM, active compounds read high
[6] = molecular target: (Lyso)-N-acylphosphatidylethanolamine lipase (Mus musculus) (UniProt Q8VD66); assay: ABHD4 inhibitors, retest, confirmation, biochemical, fluorescence polarization, mouse (AID 720658;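 active = mean inhibition across replicates above the hit cutoff set in the primary screen, cut at about 30% in these data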;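 also: 0% = wild-type ABHD4 with DMSO and 100% = catalytically dead S159A mutant with DMSO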); conditions: purified mABHD4, FP-Rh probe fluorescence polarization; at 8.92 µM; active compounds read high
[7] = growth loss of phage-infected E. coli expressing H. pylori AddAB, confirmation, AddAB inhibitor project, absorbance, E. coli V3065, T4 phage, triplicate (AID 488942;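 active = mean inhibition above a set limit taken from the earlier primary screen, cut at about 13% in these data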;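 also: higher means less bacterial growth since AddAB block lets phage replicate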); conditions: OD, at 11.9 µM, active compounds read high, T4 phage with gene 2 nonsense mutations
[8] = growth loss of RecBCD+ E. coli with mutant T4 phage, counter-screen for AddAB inhibitor project, absorbance, V66 E. coli (AID 488955;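 active = mean inhibition above the mean of solvent-only control wells plus 3 SD, cut at about 4% in these data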;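 also: optical density read after an 18 h incubation at 37 °C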); conditions: OD growth, at 11.9 µM, active compounds read high
[9] = bacterial viability inhibition counter-screen, confirmation, counter-screen for AddAB inhibitor project, absorbance (AID 488956; in the data active = inhibition above about 25%); conditions: absorbance (AddAB counterscreen), at 11.9 µM, active compounds read high
[10] = molecular target: Platelet-activating factor acetylhydrolase (Homo sapiens) (UniProt Q13093); assay: pPAFAH (PLA2G7) enzyme inhibitors, confirmation, biochemical, fluorescence polarization, human (AID 463230;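 active = mean inhibition of the triplicate above the hit cutoff set for the earlier primary screen, cut at about 25% in these data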;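 also: 0% = enzyme with DMSO and 100% = wells lacking pPAFAH enzyme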); conditions: recombinant pPAFAH, FP-Rh probe fluorescence polarization; at 3.39 µM; active compounds read high
[11] = test system: DAF-12 nuclear receptor (Heterodera glycines), GAL4-LBD fusion; assay: H. glycines DAF-12 receptor agonists, confirmation, cell-based, luminescence, HEK293, GAL4-LBD fusion (AID 743050;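 active = mean activation over triplicate wells above the hit cutoff derived from the earlier primary screen, cut at about 11% in these data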;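 also: 0% = DMSO low control and 100% = 2 mM sodium butyrate high control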); conditions: HEK293 GAL4-hgDAF12 luciferase reporter, agonist mode; at 6.8 µM; active compounds read high; percent of butyrate response
[12] = molecular target: Oxysterols receptor LXR-beta (Homo sapiens) (UniProt P55055); assay: LXR agonists, Gal4 luciferase reporter, confirmation, counter-screen for hgDAF-12 agonist project, cell-based, luminescence, HEK293, H. glycines campaign (AID 743051;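 active = mean activation of the triplicate above a set limit carried over from the primary screen, none filed active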); conditions: 24 h, at 6.8 µM, active compounds read high
[13] = molecular target: Receptor-interacting serine/threonine-protein kinase 2 (Homo sapiens) (UniProt O43353); assay: NOD2-RIPK2 binding disruptors, retest, confirmation, fluorescence, CHO cells, BLA complementation, triplicate (AID 624370;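 active = mean inhibition across replicates above a set limit taken from the earlier primary screen, cut at about 21% in these data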;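 also: 0% = DMSO-only wells and the high end = clavulanate BLA-blocked wells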); conditions: CCF4 FRET, at 4.98 µM, active compounds read high
[14] = beta-lactamase reporter inhibitors in CHO cells, confirmation, artefact control for NOD2-RIPK2 interaction inhibitor project, cell-based, CHO-K1 CMV-bla, CCF4 FRET, fluorescence (AID 624371;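 active = mean inhibition above the low-control mean inhibition plus three low-control SD, cut at about 11% in these data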;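 also: 0% = DMSO only wells and 100% = clavulanate high control wells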); conditions: CCF4 FRET ratio, counterscreen, at 4.98 µM, active compounds read high
[15] = compounds interfering with TAMRA-BSA probe, counter-screen for TCR-CD3 interaction inhibitor project, biochemical, fluorescence, TAMRA-labeled BSA (AID 652035; in the data active = inhibition above about 23%;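 also: 0% = buffer low control and 100% = reference high control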); conditions: TAMRA-labeled BSA probe fluorescence counterscreen; at 9.4 µM; active compounds read high
[16] = test system: T-cell receptor (TCR)-CD3 interaction, human; assay: TCR-CD3 interaction inhibitors, retest, confirmation, biochemical, fluorescence, TAMRA-labeled TCR probe (AID 652036; in the data active = inhibition above about 19%); conditions: TAMRA-labeled TCR probe fluorescence binding assay; at 9.4 µM; active compounds read high
[17] = test system: transactivating tegument protein VP16 (Human herpesvirus 1); assay: VP16 transactivation reporter inhibitors, counter-screen for SRC2 inhibitor project, cell-based, luminescence, single concentration (AID 652007; in the data active = inhibition above about 36%); conditions: cell-based VP16 transactivation luciferase reporter, at 8.9 µM, active compounds read high
[18] = molecular target: Nuclear receptor coactivator 2 (Homo sapiens) (UniProt Q15596); assay: SRC2 coactivator transcriptional activity inhibitors, confirmation, cell-based, luminescence, HEK293, triplicate (AID 652008;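 active = mean inhibition above 46.5%, the solvent-only control mean plus 3 SD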;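 also: 0% = DMSO-treated cells and 100% = Gossypol at 36 µM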); conditions: HEK293 GAL4-SRC2 luciferase reporter, at 8.9 µM, active compounds read high
[19] = molecular target: Serine protease HTRA1 (Homo sapiens) (UniProt Q92743); assay: HTRA1 protease inhibitors, retest, confirmation, biochemical, fluorescence polarization (AID 540248;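 active = mean inhibition over three repeats above a set limit taken from the earlier primary screen, cut at about 37% in these data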;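 also: 0% = HTRA1 with DMSO and 100% = wells lacking HTRA1; inhibitors block probe binding so polarization drops and inhibition rises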); conditions: recombinant HTRA1, FP-rhodamine activity-based probe, at 5.96 µM, active compounds read high
[20] = molecular target: Platelet-activating factor acetylhydrolase IB subunit alpha1 (Homo sapiens) (UniProt Q15102); assay: PAFAH1B3 enzyme inhibitors, confirmation, biochemical, fluorescence polarization, human (AID 493032;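 active = average inhibition over triplicate runs above the hit cutoff set in the earlier primary screen, cut at about 25% in these data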;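 also: 0% = enzyme with DMSO and 100% = wells lacking PAFAH1B3 protein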); conditions: recombinant PAFAH1B3, FP-Rh activity-based probe, at 3.39 µM, active compounds read high
[21] = growth loss of phage-infected RecBCD+ E. coli, confirmation, RecBCD inhibitor project, absorbance, E. coli V66, T4 gene 2 phage (AID 651982;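 active = mean inhibition over triplicates exceeding the hit threshold derived in the original primary screen, cut at about 11% in these data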); conditions: E. coli V66 + T4 2- phage, growth OD; at 11.9 µM; active compounds read high
[22] = E. coli viability inhibition, counter-screen for RecBCD inhibitor project, absorbance, high throughput (AID 651983; in the data active = inhibition above about 20%;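 also: E. coli strain V66 grown with compound alone and no phage infection; 0% = bacteria with DMSO vehicle only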); conditions: absorbance (OD) growth, at 11.9 µM, active compounds read high
[23] = growth loss of phage-infected AddAB-carrying E. coli, confirmation, counter-screen for RecBCD inhibitor project, absorbance, E. coli V3065, T4 phage (AID 651984;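 active = mean inhibition above the solvent-only control wells' mean plus 3 SD, cut at about 22% in these data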;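 also: higher means less bacterial growth from phage killing when AddAB is blocked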); conditions: E. coli expressing H. pylori AddAB + T4 phage, OD growth; at 11.9 µM; active compounds read high; gene 2 mutant T4, recBCD-deleted host

Sequence of Protein-arginine deiminase type-4 (Homo sapiens) (Q9UM07 whole entry, looked up): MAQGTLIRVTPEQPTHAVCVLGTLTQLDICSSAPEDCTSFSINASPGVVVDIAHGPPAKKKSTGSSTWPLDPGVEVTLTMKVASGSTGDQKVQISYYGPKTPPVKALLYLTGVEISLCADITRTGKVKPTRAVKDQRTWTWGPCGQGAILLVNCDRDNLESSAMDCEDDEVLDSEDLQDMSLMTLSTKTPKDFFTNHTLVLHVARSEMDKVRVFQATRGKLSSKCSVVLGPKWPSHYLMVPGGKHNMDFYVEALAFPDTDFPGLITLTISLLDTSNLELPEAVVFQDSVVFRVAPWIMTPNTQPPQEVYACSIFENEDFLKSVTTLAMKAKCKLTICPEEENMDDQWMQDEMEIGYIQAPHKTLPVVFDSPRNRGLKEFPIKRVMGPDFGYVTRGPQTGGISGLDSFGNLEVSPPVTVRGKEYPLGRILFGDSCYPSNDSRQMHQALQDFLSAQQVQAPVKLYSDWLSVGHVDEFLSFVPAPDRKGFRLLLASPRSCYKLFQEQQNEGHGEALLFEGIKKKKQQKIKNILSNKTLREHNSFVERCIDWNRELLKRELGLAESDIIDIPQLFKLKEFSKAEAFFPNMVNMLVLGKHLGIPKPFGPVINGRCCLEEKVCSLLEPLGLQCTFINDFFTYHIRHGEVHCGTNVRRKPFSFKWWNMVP
Sequence of Nuclear receptor coactivator 2 (Homo sapiens) (Q15596 whole entry, looked up, the tested form may be a part): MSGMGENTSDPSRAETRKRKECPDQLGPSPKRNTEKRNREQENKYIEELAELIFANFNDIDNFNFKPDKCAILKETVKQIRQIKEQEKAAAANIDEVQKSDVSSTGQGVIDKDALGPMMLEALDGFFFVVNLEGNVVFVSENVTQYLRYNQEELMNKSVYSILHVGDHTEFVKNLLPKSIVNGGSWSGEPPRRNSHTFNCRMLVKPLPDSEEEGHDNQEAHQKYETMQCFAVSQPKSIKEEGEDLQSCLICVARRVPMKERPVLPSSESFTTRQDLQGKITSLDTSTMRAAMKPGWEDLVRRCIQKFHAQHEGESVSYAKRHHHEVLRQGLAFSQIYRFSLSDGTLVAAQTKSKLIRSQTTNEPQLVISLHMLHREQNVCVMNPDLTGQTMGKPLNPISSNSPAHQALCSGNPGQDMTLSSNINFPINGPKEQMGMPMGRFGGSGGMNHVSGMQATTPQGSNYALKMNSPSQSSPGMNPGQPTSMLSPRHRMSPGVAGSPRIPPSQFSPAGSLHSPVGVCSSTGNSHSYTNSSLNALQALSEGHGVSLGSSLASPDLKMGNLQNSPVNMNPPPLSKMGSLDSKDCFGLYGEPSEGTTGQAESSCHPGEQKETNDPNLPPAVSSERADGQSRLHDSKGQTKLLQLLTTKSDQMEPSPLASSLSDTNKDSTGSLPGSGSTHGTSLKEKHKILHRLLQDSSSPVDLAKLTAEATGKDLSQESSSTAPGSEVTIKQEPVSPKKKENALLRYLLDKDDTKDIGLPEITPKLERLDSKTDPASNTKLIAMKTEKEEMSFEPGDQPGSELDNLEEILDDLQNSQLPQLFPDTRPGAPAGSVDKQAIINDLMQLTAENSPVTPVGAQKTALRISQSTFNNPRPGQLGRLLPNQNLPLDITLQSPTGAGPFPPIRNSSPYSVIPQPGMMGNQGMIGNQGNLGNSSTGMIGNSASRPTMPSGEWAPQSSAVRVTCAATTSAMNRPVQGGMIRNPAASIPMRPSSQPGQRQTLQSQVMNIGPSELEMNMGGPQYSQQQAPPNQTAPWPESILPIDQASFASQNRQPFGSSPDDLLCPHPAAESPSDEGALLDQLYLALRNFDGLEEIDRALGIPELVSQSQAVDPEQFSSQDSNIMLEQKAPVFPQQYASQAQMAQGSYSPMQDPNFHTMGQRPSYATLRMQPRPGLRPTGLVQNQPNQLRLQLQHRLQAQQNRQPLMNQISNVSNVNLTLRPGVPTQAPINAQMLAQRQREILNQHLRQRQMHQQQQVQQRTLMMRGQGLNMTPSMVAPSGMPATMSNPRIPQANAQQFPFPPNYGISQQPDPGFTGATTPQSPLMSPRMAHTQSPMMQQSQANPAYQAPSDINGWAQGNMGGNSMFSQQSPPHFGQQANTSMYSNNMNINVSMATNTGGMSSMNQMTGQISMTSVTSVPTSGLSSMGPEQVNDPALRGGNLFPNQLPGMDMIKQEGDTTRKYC
Sequence of (Lyso)-N-acylphosphatidylethanolamine lipase (Mus musculus) (Q8VD66 whole entry, looked up): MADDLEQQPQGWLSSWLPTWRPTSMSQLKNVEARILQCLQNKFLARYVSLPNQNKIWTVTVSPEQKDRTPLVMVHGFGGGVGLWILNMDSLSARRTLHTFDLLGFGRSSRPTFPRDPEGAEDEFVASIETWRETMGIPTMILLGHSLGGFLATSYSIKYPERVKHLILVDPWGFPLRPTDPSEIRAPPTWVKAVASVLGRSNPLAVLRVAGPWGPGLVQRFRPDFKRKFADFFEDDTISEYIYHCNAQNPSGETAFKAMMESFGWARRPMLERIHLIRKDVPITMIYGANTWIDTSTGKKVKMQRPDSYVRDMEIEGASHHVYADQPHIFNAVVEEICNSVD
Sequence of Platelet-activating factor acetylhydrolase (Homo sapiens) (Q13093 whole entry, looked up, the tested form may be a part): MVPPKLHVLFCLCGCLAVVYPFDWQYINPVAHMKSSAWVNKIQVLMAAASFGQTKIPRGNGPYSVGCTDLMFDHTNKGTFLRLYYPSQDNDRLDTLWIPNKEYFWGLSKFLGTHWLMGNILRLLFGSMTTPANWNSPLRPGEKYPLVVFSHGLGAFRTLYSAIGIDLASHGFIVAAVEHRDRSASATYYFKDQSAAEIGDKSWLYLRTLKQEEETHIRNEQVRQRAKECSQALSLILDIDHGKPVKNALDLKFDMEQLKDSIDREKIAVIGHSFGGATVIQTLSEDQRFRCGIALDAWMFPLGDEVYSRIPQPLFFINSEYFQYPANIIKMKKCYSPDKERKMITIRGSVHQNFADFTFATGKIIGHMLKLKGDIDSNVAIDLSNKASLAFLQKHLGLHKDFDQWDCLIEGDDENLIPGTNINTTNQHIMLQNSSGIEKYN
Sequence of Platelet-activating factor acetylhydrolase IB subunit alpha1 (Homo sapiens) (Q15102 whole entry, looked up): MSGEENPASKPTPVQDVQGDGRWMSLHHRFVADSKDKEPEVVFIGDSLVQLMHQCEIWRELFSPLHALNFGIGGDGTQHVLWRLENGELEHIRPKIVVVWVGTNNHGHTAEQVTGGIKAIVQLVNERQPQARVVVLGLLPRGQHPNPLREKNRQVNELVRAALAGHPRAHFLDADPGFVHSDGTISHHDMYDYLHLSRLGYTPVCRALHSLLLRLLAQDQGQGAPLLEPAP
Sequence of Receptor-interacting serine/threonine-protein kinase 2 (Homo sapiens) (O43353 whole entry, looked up): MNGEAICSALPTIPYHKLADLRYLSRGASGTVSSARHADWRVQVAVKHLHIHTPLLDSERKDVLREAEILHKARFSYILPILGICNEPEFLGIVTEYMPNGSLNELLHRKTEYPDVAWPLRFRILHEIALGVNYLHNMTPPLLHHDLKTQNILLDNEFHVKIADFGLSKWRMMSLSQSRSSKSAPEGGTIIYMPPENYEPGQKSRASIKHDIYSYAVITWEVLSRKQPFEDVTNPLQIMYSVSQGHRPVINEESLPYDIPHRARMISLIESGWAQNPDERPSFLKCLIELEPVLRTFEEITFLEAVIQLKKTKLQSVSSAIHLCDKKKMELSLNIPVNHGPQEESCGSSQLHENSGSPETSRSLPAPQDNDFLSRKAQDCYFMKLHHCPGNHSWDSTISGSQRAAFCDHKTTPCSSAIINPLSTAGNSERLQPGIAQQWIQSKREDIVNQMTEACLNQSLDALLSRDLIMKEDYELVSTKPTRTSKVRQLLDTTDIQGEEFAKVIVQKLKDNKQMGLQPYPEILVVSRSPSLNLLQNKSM
Sequence of Oxysterols receptor LXR-beta (Homo sapiens) (P55055 whole entry, looked up, the tested form may be a part): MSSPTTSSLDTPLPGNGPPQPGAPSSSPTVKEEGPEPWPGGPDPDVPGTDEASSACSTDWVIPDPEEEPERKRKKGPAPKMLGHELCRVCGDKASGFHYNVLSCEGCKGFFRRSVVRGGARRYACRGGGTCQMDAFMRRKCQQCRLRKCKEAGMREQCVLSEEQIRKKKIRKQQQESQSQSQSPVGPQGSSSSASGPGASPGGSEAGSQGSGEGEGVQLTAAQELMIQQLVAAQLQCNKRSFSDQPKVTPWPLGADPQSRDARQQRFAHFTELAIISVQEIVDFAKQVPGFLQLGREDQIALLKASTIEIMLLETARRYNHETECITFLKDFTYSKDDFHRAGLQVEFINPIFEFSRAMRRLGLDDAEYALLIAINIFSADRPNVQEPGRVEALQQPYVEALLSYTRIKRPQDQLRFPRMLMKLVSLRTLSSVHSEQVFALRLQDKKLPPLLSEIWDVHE
Sequence of Nuclear receptor subfamily 5 group A member 2 (Homo sapiens) (O00482 whole entry, looked up): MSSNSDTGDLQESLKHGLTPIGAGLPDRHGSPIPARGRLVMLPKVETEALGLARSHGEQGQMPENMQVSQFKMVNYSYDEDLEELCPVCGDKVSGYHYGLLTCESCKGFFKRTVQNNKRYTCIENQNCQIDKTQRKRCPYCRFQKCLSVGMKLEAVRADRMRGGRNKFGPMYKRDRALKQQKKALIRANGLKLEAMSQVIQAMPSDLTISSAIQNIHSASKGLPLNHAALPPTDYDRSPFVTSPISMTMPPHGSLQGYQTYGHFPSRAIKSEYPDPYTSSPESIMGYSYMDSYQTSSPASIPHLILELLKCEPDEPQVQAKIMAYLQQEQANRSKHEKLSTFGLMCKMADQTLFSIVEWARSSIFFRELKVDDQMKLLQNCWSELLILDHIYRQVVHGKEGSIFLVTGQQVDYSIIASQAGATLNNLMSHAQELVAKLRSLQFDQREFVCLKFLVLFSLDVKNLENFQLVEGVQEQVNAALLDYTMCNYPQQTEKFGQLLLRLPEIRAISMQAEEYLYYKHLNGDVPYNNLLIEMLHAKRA

Which inhibition [1] does the source give for `COc1cc(C(=O)NCc2ccc3c(c2)cc(C)n3C)cc(OC)c1OC` here?
The inhibition was 1.97%.

With `COc1ccc(C2NC(=S)NC3=C2CCc2ccccc23)cc1OC` (centres undefined) as the compound, how does the inhibition [1] read?
Its inhibition is 22.5% (active).

Which results are given for `O=C(NCC1CCCO1)c1cc2c([nH]c3ccccc32)c(-c2ccc(F)cc2)n1` (centres undefined)?
inhibition [1]: 64.8% (active); inhibition [2]: 50.5% (active); inhibition [3]: 41.6% (active); inhibition [4]: 50.1% (active); inhibition [5]: 27.2%

What does the source list for `CN1C(=O)c2cccc3c(N)ccc(c23)C1=O`?
inhibition [1]: 17.1% (active); inhibition [6]: 31.5% (active)

What does the source list for `C=CCNC(=O)c1cc(-c2ccccc2O)on1`?
inhibition [7]: -1.87%; inhibition [8]: 1.86%; inhibition [9]: 0.32%

For `Cn1c(Nc2cccc(Cl)c2)nc2ccccc21`, which inhibition [1] is on record?
Its inhibition is 4.71%.

Which inhibition [1] does the source give for `COc1cc(SC#N)ccc1N=Cc1c(C)[nH]n(-c2ccc(C)cc2)c1=O` here?
Its inhibition is 29.7% (active).

With `CCC(=O)Nc1sc(C(=O)Nc2ccccc2)c(C)c1C(=O)OC` as the compound, how does the inhibition [10] read?
The inhibition was 4.86%.

What about the activation [11] of the same compound?
The activation was 9.78%.

And the activation [12]?
The activation was 0.28%.

With `Cc1ccc(C(=O)CSc2nc3ccccc3c(=O)n2N)o1` as the compound, how does the inhibition [1] read?
The inhibition was 1.81%.

Which inhibition [1] does the source give for `CC(C)C(NC(=O)c1ccc(Cl)cc1)C(=O)O` (centres undefined) here?
Its inhibition is -6.12%.

Which results are given for `Cc1nn(C)cc1N1C(=O)c2cccc3c(N)ccc(c23)C1=O`?
inhibition [1]: 36.2% (active); inhibition [13]: 24% (active); inhibition [14]: 26.6% (active); inhibition [15]: 52.9% (active); inhibition [16]: 33.9% (active); inhibition [6]: 40.4% (active)

Which results are given for `CCOc1[nH]n(-c2ccc(Cl)cc2)c(=O)c1C=Nc1ccc(O)cc1`?
inhibition [1]: 6.04%; inhibition [6]: -0.05%

With `CCCCNC(=O)C1(c2ccc(OC)cc2)CCOCC1` as the compound, how does the inhibition [1] read?
Its inhibition is 8.6%.

For `COc1ccccc1CNC(=O)C1CCN(c2nc3ccccc3o2)CC1`, which inhibition [1] is on record?
Its inhibition is 5.44%.

With `O=C(NCCCO)c1cc2c([nH]c3ccccc32)c(-c2ccc(F)cc2)n1` as the compound, how does the inhibition [1] read?
Its inhibition is 22.4% (active).

Which results are given for `Cc1nn(-c2ccccc2)c(C)c1NC(=O)COc1ccc(Cl)cc1Cl`?
inhibition [1]: 5.05%; inhibition [17]: -8.62%; inhibition [18]: 16.2%

With `CCCCNC(=O)Nc1c(C)cc(SC#N)cc1C` as the compound, how does the inhibition [1] read?
The inhibition was 35.6% (active).

Which inhibition [1] does the source give for `CCc1nnc(SCc2cccc(F)c2)nc1CC` here?
The inhibition was -0.68%.

With `Cc1cc2c(cc1C)N(C(=O)CN1C(=O)c3ccccc3C1=O)C(C)(C)c1ssc(=S)c1-2` as the compound, how does the inhibition [1] read?
Its inhibition is 33.7% (active).

With `CCC(C)Cn1c(O)cc2nn(-c3nc4ccccc4s3)c(=O)c-2c1C` (centres undefined) as the compound, how does the inhibition [10] read?
Its inhibition is 20.9%.

And the inhibition [19]?
The inhibition was 59.6% (active).

What about the inhibition [17] of the same compound?
The inhibition was 86.8% (active).

And the inhibition [18]?
Its inhibition is 94.8% (active).

What about the inhibition [6] of the same compound?
The inhibition was 54.4% (active).

Which inhibition [1] does the source give for `Cc1ccn2cc(-c3nonc3C)cc2c1` here?
The inhibition was 6.98%.

Which inhibition [1] does the source give for `CCOC(=O)N1CCC(c2cc(=O)n(-c3ccccc3)[nH]2)CC1` here?
The inhibition was -0.34%.

Which inhibition [1] does the source give for `C=CCN(C(=O)Nc1ccc2oc(C)nc2c1)c1ccccc1` here?
The inhibition was -3.81%.

Which inhibition [1] does the source give for `CNC(=S)NNC(=O)c1oc2nc(-c3ccccc3)cc(-c3ccco3)c2c1N` here?
Its inhibition is 2%.

What about the inhibition [19] of the same compound?
Its inhibition is 11.5%.

And the inhibition [15]?
Its inhibition is -11.2%.

What about the inhibition [16] of the same compound?
The inhibition was 30.5% (active).

And the inhibition [6]?
Its inhibition is 17.5%.

What does the source list for `O=c1[nH]n(-c2ccc([N+](=O)[O-])cc2)c(=O)c2ccccc12`?
inhibition [1]: 25.3% (active); inhibition [15]: 59.3% (active); inhibition [16]: 46% (active); inhibition [6]: 43.2% (active)

Which inhibition [1] does the source give for `CC(C)n1cnc2c(NCc3ccccc3)cc(OCC3CCN(C)CC3)cc21` here?
Its inhibition is -10.7%.

Which inhibition [1] does the source give for `CC(=O)N(c1ccc2oc(=O)sc2c1)S(=O)(=O)c1ccc(C)cc1` here?
The inhibition was 10.9%.

For `CC(C)c1ccc(NC(=S)NNc2ccc(Cl)c(C(=O)O)c2)cc1`, which inhibition [10] is on record?
The inhibition was 11.9%.

What about the inhibition [6] of the same compound?
The inhibition was 19.4%.

For `Cc1cc(O)ccc1-c1cnc2ccccc2n1`, which inhibition [1] is on record?
The inhibition was 29.1% (active).

With `O=C(/C=C/c1cccs1)c1cc(Cl)ccc1OC(=O)N1CCOCC1` as the compound, how does the inhibition [10] read?
The inhibition was 47.8% (active).

What about the inhibition [17] of the same compound?
Its inhibition is 20.3%.

And the inhibition [18]?
Its inhibition is -4.35%.

Which inhibition [1] does the source give for `COC(=O)c1ccc(NC(=O)CSc2nncc3ccc(OC)c(OC)c23)cc1` here?
Its inhibition is 0.13%.

For `CC(C)(C)NC(=O)NC(=O)COC(=O)CCC1CCCCC1`, which inhibition [1] is on record?
Its inhibition is 2.14%.

With `COc1cccc2c(C)c(C(=O)O)[nH]c12` as the compound, how does the inhibition [10] read?
The inhibition was 33% (active).

And the inhibition [6]?
The inhibition was 34.5% (active).

For `c1ccc2c(C[n+]3csc4ccccc43)cccc2c1`, which inhibition [1] is on record?
The inhibition was 61.3% (active).

With `Cc1ccc(C(=O)/C=C/Nc2ccc(S(=O)(=O)Nc3onc(C)c3C)cc2)cc1` as the compound, how does the inhibition [7] read?
Its inhibition is 2.14%.

What about the inhibition [8] of the same compound?
Its inhibition is 3.94%.

And the inhibition [9]?
The inhibition was 2.93%.

For `CC(C)(C)NC(=O)COC(=O)c1cc(Cl)ccc1[N+](=O)[O-]`, which inhibition [7] is on record?
The inhibition was -4.38%.

What about the inhibition [8] of the same compound?
The inhibition was 0.98%.

And the inhibition [9]?
The inhibition was -3.45%.

With `CN1C(c2ccc(F)cc2)=CS/C1=C(/C#N)c1nnc2n1-c1ccccc1SC2` as the compound, how does the inhibition [20] read?
The inhibition was 20.9%.

What does the source list for `COC(=O)N/N=C/c1c[n+]([O-])c2ccccc2[n+]1[O-]`?
inhibition [7]: 94.5% (active); inhibition [8]: 27.4% (active); inhibition [9]: 83.4% (active); inhibition [21]: 23.1% (active); inhibition [22]: 28% (active); inhibition [23]: 91.8% (active)
